Source: PubChem BioAssay (EPA / NIEHS)
“And” between values parts separate entries of the source, which are not always exact repeats. Identical values can stand only once. Records with an inconclusive call do not appear. Some structures have more than one record in an assay (separate samples or runs), and their calls can disagree. The source made the active and inactive calls. Rule for the calls: active = hit-call score of the fitted dose curve at least 0.9, where 1 is the maximum; inconclusive = response in the unintended direction; inactive = score below 0.9.

Legend:
[1] = test system: turtle Estrogen Receptor (ERa), gene 101933533; experiment: ATG_trERa_XSP2: Attagene TRANS-FACTORIAL Multi-Species (XSP2) HepG2 Assay for turtle Estrogen Receptor (ERa) (AID 2283812);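 note: human HepG2 liver cells transiently expressing turtle ERa-Gal4 chimeric receptor; actives raise reporter signal above DMSO so AC50 reflects agonist activity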
Method in brief: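 HepG2 cells transiently transfected with GAL4-UAS reporter units expressing turtle ERa-Gal4 chimera. Reporter mRNA measured after 24 h dosing by RT-PCR, fluorescent labelling and capillary electrophoresis; gain of signal fitted versus DMSO.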

[2] = target: Estrogen receptor beta (Homo sapiens) (UniProt Q92731); experiment: ATG_hERb_XSP2: Attagene TRANS-FACTORIAL Multi-Species (XSP2) HepG2 Assay for human Estrogen Receptor (ERb) (AID 2283813);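 note: actives raise reporter mRNA above DMSO so AC50 reflects agonist induction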
Method in brief: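 HepG2 cells transiently transfected with GAL4-UAS reporter units and chimeric human ERb-Gal4, 24 h exposure. Reporter mRNA quantified by RT-PCR with FAM labelling, HpaI digestion and capillary electrophoresis; gain of signal versus DMSO.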

[3] = target: zebrafish Estrogen Receptor (ER1), esr1 (gene 259252) (UniProt P57717); experiment: ATG_zfER1_XSP2: Attagene TRANS-FACTORIAL Multi-Species (XSP2) HepG2 Assay for zebrafish Estrogen Receptor (ER1) (AID 2283816)
Description: ATG_XSP2_multi-species_TRANS is a cell-based, multiplexed assay created by modifying the existing Attagene TRANS-FACTORIAL system to include a panel of nuclear receptors from some or all the following species: human (Homo sapiens), mouse (Mus musculus), frog (Xenopus laevis), zebrafish (Danio rerio), chicken (Gallus gallus), and turtle (Chrysemys picta). The ECOTOX-FACTORIAL format uses HepG2, a human liver cell line, with measurements taken at 24 hours after chemical dosing in a 24-well plate. Xsp2 included 3 nM 6-alpha-fluorotestosterone and 1.5 nM norgestrel to stimulate the androgen receptor.ATG_zfER1_XSP2 is one of 29 assay components measured or calculated from the ATG_XSP2_multi-species_TRANS assay. It is designed to make measurements of mRNA induction, a form of inducible reporter, as detected with fluorescence intensity signals by Reverse transcription polymerase chain reaction (RT-PCR) and Capillary electrophoresis technology.The assay endpoint ATG_zfER1_XSP2 was analyzed in the positive analysis fitting direction relative to DMSO as the negative control and baseline of activity. Using a type of inducible reporter, measures of mRNA for gain-of-signal activity can be used to understand the reporter gene at the transcription factor-level as they relate to the gene ER. Furthermore, this assay endpoint can be referred to as a primary readout, because this assay has produced multiple assay endpoints where this one serves a reporter gene function. To generalize the intended target to other relatable targets, this assay endpoint is annotated to the nuclear receptor intended target family, where the subfamily is steroidal.
Human liver HepG2 cells are transiently transfected with multiple reporter transcription units (MRTUs) in 6-well plates using FuGene 6 reagent (Roche; 3 ml FuGene/1 mg DNA). The MRTU constructs are regulated by a cis-regulating element (promoter). […] A major difference between the CIS and TRANS system is that in CIS activities of endogenous TFs are measured, whereas the TRANS assay evaluates changes in activities of exogenous, chimeric NR-Gal4 proteins. […] At the end of 24 hour incubation, total RNA was isolated using TriZol reagent (Invitrogen). The isolated RNA is then reverse-transcribed using oligo(dT) primer and Mo-MLV reverse transcriptase (Invitrogen) with DNAse I (Ambion) treatment for 30 min. […] The fragments were purified using Qiaquick PCR columns (Qiagen), analyzed on an ABI 3130xL genetic analyzer (Applied Biosystems) with peak positions identified by using a set of X-rhodamine (ROX)-labeled MapMarker1000 molecular weight standards (BioVentures). […]

[4] = target: chicken Estrogen Receptor (ERa), ESR1 (gene 396099) (UniProt P06212); experiment: ATG_chERa_XSP2: Attagene TRANS-FACTORIAL Multi-Species (XSP2) HepG2 Assay for chicken Estrogen Receptor (ERa) (AID 2283817);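 note: actives raise reporter signal above DMSO so AC50 reflects ER activation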
Method in brief: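 Transient MRTU transfection of HepG2 → 24 h chemical dosing → TriZol RNA, oligo(dT) RT → PCR, 6-FAM primer extension, HpaI digest → CE quantitation of chicken ERa-Gal4-driven reporter mRNA. Positive direction vs DMSO.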

[5] = test system: frog Estrogen Receptor (ER), gene 398734; experiment: ATG_frER1_XSP2: Attagene TRANS-FACTORIAL Multi-Species (XSP2) HepG2 Assay for frog Estrogen Receptor (ER) (AID 2283821);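 note: hits raise reporter mRNA above DMSO baseline so potency means agonist or activator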
Method in brief: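 Steps: transfect HepG2 with multiple reporter transcription units; treat with chemical for 24 h; isolate RNA, reverse-transcribe, PCR-amplify, label with 6-FAM, digest with HpaI; resolve fragments by capillary electrophoresis. Signal is scored against DMSO.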

[6] = test system: zebrafish Estrogen Receptor (ER2b), gene 317733; experiment: ATG_zfER2b_XSP2: Attagene TRANS-FACTORIAL Multi-Species (XSP2) HepG2 Assay for zebrafish Estrogen Receptor (ER2b) (AID 2283823);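 note: fitted upward as reporter gain over DMSO so potency reflects activation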
Method in brief: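 Cells used were HepG2, transiently transfected with chimeric nuclear receptor-Gal4 reporter units. After 24 h of chemical treatment, reporter transcripts were amplified by RT-PCR, labelled and sized by capillary electrophoresis, with induction analysed relative to DMSO.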

[7] = target: Estrogen receptor (Homo sapiens) (UniProt P03372); experiment: ATG_hERa_XSP2: Attagene TRANS-FACTORIAL Multi-Species (XSP2) HepG2 Assay for human Estrogen Receptor (ERa) (AID 2283827)
Method in brief: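 HepG2 cells transiently transfected with multiplexed GAL4-UAS reporters driven by chimeric receptor-Gal4 proteins, dosed 24 h with 3 nM 6-alpha-fluorotestosterone and 1.5 nM norgestrel present. Reporter mRNA by RT-PCR and capillary electrophoresis; gain-of-signal fit versus DMSO.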

[8] = test system: zebrafish Estrogen Receptor (ER2a), gene 317734; experiment: ATG_zfER2a_XSP2: Attagene TRANS-FACTORIAL Multi-Species (XSP2) HepG2 Assay for zebrafish Estrogen Receptor (ER2a) (AID 2283818);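 note: hits raise reporter mRNA so AC50 reflects activation of zebrafish ER2a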
Method in brief: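 HepG2 cells transiently transfected with GAL4-UAS reporter units and chimeric zebrafish ER2a-Gal4, exposed 24 h; medium contains 3 nM 6-alpha-fluorotestosterone and 1.5 nM norgestrel. Reporter mRNA quantified by RT-PCR, HpaI digestion, capillary electrophoresis; gain versus DMSO.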

[9] = test system: chicken Androgen Receptor (AR), gene 422165; experiment: ATG_chAR_XSP2: Attagene TRANS-FACTORIAL Multi-Species (XSP2) HepG2 Assay for chicken Androgen Receptor (AR) (AID 2283819);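 note: hits raise reporter mRNA above DMSO so potency is for activation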
Method in brief: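 HepG2 cells transiently transfected with chicken AR–GAL4 chimeric reporter constructs, stimulated with 3 nM 6-alpha-fluorotestosterone plus 1.5 nM norgestrel, dosed 24 h. Reporter mRNA quantified by RT-PCR and capillary electrophoresis; gain of signal fitted versus DMSO.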

[10] = test system: zebrafish Androgen Receptor (AR), gene 100005148; experiment: ATG_zfAR_XSP2: Attagene TRANS-FACTORIAL Multi-Species (XSP2) HepG2 Assay for zebrafish Androgen Receptor (AR) (AID 2283825);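 note: hits raise reporter mRNA above DMSO so AC50 reflects agonist-type gain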
Method in brief: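 Zebrafish AR–GAL4 chimera transiently expressed with GAL4-UAS reporter in HepG2 cells, co-stimulated with 3 nM 6-alpha-fluorotestosterone and 1.5 nM norgestrel; 24 h dosing, reporter mRNA read by RT-PCR/capillary electrophoresis versus DMSO.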

Measured: AC50

chicken Estrogen Receptor (ERa), ESR1 (gene 396099), sequence (P06212 whole entry, looked up, the tested form may be a part): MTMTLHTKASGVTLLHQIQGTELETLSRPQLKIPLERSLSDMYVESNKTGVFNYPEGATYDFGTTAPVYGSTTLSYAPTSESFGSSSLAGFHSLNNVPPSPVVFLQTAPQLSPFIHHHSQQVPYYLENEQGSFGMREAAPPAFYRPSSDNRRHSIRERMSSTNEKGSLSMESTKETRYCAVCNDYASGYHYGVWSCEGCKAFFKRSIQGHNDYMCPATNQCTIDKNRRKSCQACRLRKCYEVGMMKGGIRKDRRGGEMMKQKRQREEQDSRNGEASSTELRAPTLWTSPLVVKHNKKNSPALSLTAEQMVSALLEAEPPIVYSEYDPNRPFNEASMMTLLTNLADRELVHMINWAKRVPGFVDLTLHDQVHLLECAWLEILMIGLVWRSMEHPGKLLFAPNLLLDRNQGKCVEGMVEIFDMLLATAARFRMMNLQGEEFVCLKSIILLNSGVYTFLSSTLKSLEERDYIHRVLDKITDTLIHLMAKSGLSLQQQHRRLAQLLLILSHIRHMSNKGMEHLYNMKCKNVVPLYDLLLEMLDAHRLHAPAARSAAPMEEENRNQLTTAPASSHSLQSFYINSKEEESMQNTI
Estrogen receptor (Homo sapiens), sequence (P03372 whole entry, looked up, the tested form may be a part): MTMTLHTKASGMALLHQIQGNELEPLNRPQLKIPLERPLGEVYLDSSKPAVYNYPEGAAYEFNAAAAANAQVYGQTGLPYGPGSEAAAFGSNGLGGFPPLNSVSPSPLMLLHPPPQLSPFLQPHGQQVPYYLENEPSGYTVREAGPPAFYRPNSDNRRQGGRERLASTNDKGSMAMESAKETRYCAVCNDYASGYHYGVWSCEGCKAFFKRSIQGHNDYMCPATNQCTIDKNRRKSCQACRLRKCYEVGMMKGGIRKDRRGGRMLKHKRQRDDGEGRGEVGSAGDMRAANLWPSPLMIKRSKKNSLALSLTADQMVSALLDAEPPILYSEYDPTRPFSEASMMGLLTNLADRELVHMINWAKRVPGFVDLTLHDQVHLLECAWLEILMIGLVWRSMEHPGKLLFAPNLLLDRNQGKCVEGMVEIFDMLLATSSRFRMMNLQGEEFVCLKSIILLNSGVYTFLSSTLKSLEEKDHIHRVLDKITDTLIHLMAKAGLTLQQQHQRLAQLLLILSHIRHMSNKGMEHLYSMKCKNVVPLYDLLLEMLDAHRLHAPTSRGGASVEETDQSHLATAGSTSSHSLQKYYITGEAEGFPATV
zebrafish Estrogen Receptor (ER1), esr1 (gene 259252), sequence (P57717 whole entry, looked up): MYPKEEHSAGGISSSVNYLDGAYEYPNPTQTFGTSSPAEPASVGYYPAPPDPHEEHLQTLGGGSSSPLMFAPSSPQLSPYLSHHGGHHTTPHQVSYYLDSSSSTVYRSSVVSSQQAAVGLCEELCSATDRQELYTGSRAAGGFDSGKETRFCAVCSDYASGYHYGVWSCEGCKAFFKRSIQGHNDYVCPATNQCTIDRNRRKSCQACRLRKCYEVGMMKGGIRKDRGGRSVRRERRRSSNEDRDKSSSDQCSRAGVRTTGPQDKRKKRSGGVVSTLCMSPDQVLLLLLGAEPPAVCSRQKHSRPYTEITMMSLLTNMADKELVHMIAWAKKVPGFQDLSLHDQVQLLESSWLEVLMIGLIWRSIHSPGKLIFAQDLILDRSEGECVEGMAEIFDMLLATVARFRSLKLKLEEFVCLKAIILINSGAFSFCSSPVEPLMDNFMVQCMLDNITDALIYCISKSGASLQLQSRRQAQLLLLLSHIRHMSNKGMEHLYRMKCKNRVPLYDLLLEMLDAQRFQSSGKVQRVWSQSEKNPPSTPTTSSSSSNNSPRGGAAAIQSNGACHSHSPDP
Estrogen receptor beta (Homo sapiens), sequence (Q92731 whole entry, looked up, the tested form may be a part): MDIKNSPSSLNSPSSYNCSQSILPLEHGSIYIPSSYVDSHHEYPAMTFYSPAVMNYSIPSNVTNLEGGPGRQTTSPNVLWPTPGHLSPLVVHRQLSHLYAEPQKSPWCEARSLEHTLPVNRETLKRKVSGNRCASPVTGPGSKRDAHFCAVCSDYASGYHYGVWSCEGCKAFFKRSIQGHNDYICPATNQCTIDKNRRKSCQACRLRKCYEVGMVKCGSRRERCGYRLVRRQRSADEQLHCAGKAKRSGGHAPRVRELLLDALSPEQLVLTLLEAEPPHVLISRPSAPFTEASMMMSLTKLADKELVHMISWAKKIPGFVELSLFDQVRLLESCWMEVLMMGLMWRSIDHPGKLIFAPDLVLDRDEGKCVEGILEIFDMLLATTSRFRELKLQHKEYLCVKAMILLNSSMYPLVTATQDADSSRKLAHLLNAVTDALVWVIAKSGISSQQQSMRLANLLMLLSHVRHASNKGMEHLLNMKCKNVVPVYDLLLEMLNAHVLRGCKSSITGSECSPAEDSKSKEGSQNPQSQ

C(=C(c1ccccc1)c1ccccc1)c1ccccc1
active: [1] 39.9 nM | [4] 29.1 nM | [6] 165 nM | [7] 46.1 nM
inactive: [2] | [3] | [5]

c1ccc(B(c2ccccc2)c2ccccc2)cc1
active: [1] 4.9 µM and 7.88 µM | [3] 59.7 µM and 22 µM | [4] 5.78 µM and 3.86 µM | [8] 7.9 µM and 9.53 µM | [5] 7.06 µM and 7.56 µM | [6] 18.1 µM and 10.8 µM | [7] 7.53 µM and 3.43 µM
inactive: [9]

C#C[C@]1(O)CC[C@H]2[C@@H]3CCc4cc(OC)ccc4[C@H]3CC[C@@]21C
active: [1] 0.21 nM and 0.082 nM | [3] 10.2 nM and 3.1 nM | [4] 0.189 nM and 0.519 nM | [8] 0.272 nM and 0.0819 nM | [5] 0.598 nM and 0.0823 nM | [6] 1.1 nM and 0.373 nM | [7] 0.111 nM and 0.0826 nM

O=C(OCCOCCOCCOC(=O)c1ccccc1)c1ccccc1
inactive: [1] | [3] | [4] | [9] | [5] | [6] | [10] | [7]
active: [6] 153000 nM | [7] 26700 nM
